# Laboratory results published in PubChem BioAssay (NCATS).
# Where “and” joins values, the source holds several entries; their conditions need not be identical. Identical values can stand only once. Some compounds were tested as several samples or in several runs, with calls that do not always agree. Calls of active or inactive are those of the source. A call without a number means that no potency is given here. Calls come from the whole dose curve; as a rule, active = well fitted inhibition curve with a large enough effect; inconclusive = small, poorly fitted or top-dose-only effect; inactive = no such curve, though single readings can be large or run the other way.
# Assay: qHTS assay for measurement of the activity of small molecule inhibitors on Zika virus induced Caspase-3 activity in human astrocytoma cells (AID 1224859)
# Settings: SNB-19 ZIKV-induced caspase-3/7, luminescence, 6 h; series mostly up to 45.7 µM; activity change, negative = inhibition: at the top concentration
# Source text: National Center for Advancing Translational Sciences [NCATS]
# Johns Hopkins University School of Medicine
# Increase in the Caspase-3 activity indicates an activation of apoptosis cell death pathway caused by Zika virus infection in certain types of neuronal cells including human neural progenitor cells (hNPCs), astrocytes, and astrocytoma cell line (SNB-19). This cell-based caspase-3 activity assay measures the increased caspase-3 activity in the astrocytoma cell line (SNB-19) after a 6-hour Zika virus infection with a luminescence readout. A decrease in the luminescence signal in this assay by small molecule treatment indicates an inhibitory effect of that small molecule on the Zika virus induced caspase-3 activity that may correlate with its effect on reduction of Zika virus caused cell death.
# The medium for SNB-19 cells is composed of RPMI 1640 (ATCC, Cat.# 30-2001), 10% fetal bovine serum (FBS) (GE healthcare Life Sciences, Cat.# SH30071.03), and 1% Pen/Strep (Gibco, Cat.# 15140-122). A Caspase-Glo 3/7 assay kit (catalog number G8092; Promega, Madison, WI) was used to detect caspase-3 activity induced by Zika virus infection in human cells. The reagent mixture was reconstituted as described in the protocol from the manufacturer. Polystyrene tissue culture treated and PDL coated white plates were obtained from Greiner Bio-One (Monroe, NC). Cells were seeded in 384- or 1536-well assay plates and cultured at 37 C with 5% CO2 for 16 to 20 hours. The typical cell seeding density in the 1536-well plate assay is 250 cells/well in 3ul medium for SNB-19 cells in tissue culture treated plates. Compounds were added to cells and incubated for one hour before addition of ZIKV solution to cells (2 FFU/cell). After incubation at 37 C with 5% CO2 for 6 hours, the reagent mixture of Caspase-Glo 3/7 assay kit was added to each well, followed by incubation at room temperature for 30 minutes. The luminescence intensity of the assay plates was measured using a ViewLux plate reader (PerkinElmer). Data were normalized by using the cell-containing wells without ZIKV as a negative control (0% induction of caspase 3/7 activity) and wells containing ZIKV infected cells (Caspase-3 activity induced) as a positive control (100% induction of caspase 3 activity). The percentage inhibitions of the increased Caspase-3 activity by small molecule inhibitors were then calculated.
# Potency is the fitted concentration of half-maximal effect.
Structure (SMILES),Potency,"activity change, negative = inhibition"
CC(C)Oc1ccc2c(=O)c(-c3ccccc3)coc2c1,10 µM (active) and 11.8 µM (active),
CN(c1nccc(=O)[nH]1)C1CCN(c2nc3ccccc3n2Cc2ccc(F)cc2)CC1,inactive,
O=C(NCC1CCCCN1)c1cc(OCC(F)(F)F)ccc1OCC(F)(F)F (stereo not given),,-29.8% (inactive)
CCCc1cc(=O)[nH]c(=S)[nH]1,inactive,
Oc1ccc2ccccc2c1SSc1c(O)ccc2ccccc12,inactive,
CCOC(=O)c1c(C)n(C)c2ccc(O)cc12,inactive,
CC(C)c1ccc2oc3nc(N)c(C(=O)O)cc3c(=O)c2c1,1.32 µM (active) and inactive,
Oc1ccc(OCc2ccccc2)cc1,,-8.2% (inactive)
C[C@@H](c1ncncc1F)[C@](O)(Cn1cncn1)c1ccc(F)cc1F,,-2.87% (inactive)
Cc1ccc(NC(=O)c2ccc(CN3CCN(C)CC3)cc2)cc1Nc1nccc(-c2cccnc2)n1,inactive,
CCc1nc(N)nc(N)c1-c1ccc(Cl)cc1,inactive,
C=CCc1cc(OC)c(O)c(C(=O)NCCO)c1,inactive,
CCCS(=O)c1ccc2nc(NC(=O)OC)[nH]c2c1 (stereo not given),20.9 µM (active),
O=c1ccc2ccc(O)c(O)c2o1,inactive,
Cc1nc(-c2ccc(OCC(C)C)c(C#N)c2)sc1C(=O)O,4.18 µM (active),
C[C@]12CCC(=O)C=C1CC[C@@H]1[C@H]2[C@@H](O)C[C@@]2(C)[C@H]1CC[C@]2(O)C(=O)CO,,1.33% (inactive)
COc1cc2c(N3CCN(C(=O)Nc4ccc(OC(C)C)cc4)CC3)ncnc2cc1OCCCN1CCCCC1,inactive,
COc1cc(Nc2c(C#N)cnc3cc(OCCCN4CCN(C)CC4)c(OC)cc23)c(Cl)cc1Cl,inactive,
O=C(O)c1cn(-c2ccc(F)cc2)c2cc(N3CCNCC3)c(F)cc2c1=O,inactive,
CC(C)C[C@H](NC(=O)[C@H](Cc1ccccc1)NC(=O)c1cnccn1)B(O)O,,65.6% (inactive)

Structure (SMILES),Potency,"activity change, negative = inhibition"
Cc1ncc([N+](=O)[O-])n1CC(C)O (stereo not given),inactive,
O=C(c1ccccc1)c1ccc2n1CCC2C(=O)O (stereo not given),16.6 µM (active),
COC(=O)C1=C(C)NC(C)=C(C(=O)OC(C)C)C1c1cccc2nonc12 (stereo not given),inactive,
Cc1cccc(C#Cc2ccccc2)n1,inactive and 3.98 µM (active),
O=C(NCCO[N+](=O)[O-])c1cccnc1,inactive,
COc1ccccc1N1CCN(CCN(C(=O)C2CCCCC2)c2ccccn2)CC1,,31.6% (inactive)
CCN(CC)CCOc1ccc(Cc2ccccc2)cc1,inactive,
Clc1ccc2c(N3CCN(CCCN4CCN(c5ccnc6cc(Cl)ccc56)CC4)CC3)ccnc2c1,,8.44% [at 20.5 µM] (inactive)
CC1(C)CCC(C)(C)c2cc(NC(=O)c3ccc(C(=O)O)cc3)ccc21,inactive,
CC(=O)O[C@H]1C(=O)[C@@]2(C)C([C@H](OC(=O)c3ccccc3)[C@]3(O)C[C@H](OC(=O)[C@H](O)[C@@H](NC(=O)c4ccccc4)c4ccccc4)C(C)=C1C3(C)C)[C@]1(OC(C)=O)CO[C@@H]1C[C@@H]2O (stereo not given in full),inactive,
Cc1cc(=O)oc2cc(O)ccc12,inactive,
CCC(C)(Oc1ccc(C2(c3ccc(OC(C)(CC)C(=O)O)cc3)CCCCC2)cc1)C(=O)O (stereo not given),,10.4% (inactive)
O=c1c(O)c(-c2cc(O)c(O)c(O)c2)oc2cc(O)cc(O)c12,inactive,
N=C(N)c1ccc2cc(OC(=O)c3ccc(N=C(N)N)cc3)ccc2c1,inactive,
O=C1NC(=O)C(c2ccccc2[N+](=O)[O-])=C1Nc1ccc(O)c(Cl)c1,inactive,
O=C(NOCC1CC1)c1ccc(F)c(F)c1Nc1ccc(I)cc1Cl,inactive,
CC(=O)Nc1ccc(O)cc1,inactive,
O=c1oc2cc(O)ccc2s1,,-15.5% (inactive)
Cc1cc(=O)c2c(O)c3c(O)cc(=O)c4c3c3c(cc(O)c1c23)C(C)(C)C=4O,inactive,
Cc1nc2n(c(=O)c1CCN1CCC(c3noc4cc(F)ccc34)CC1)CCCC2,inactive,
